# Compound activity deposited in PubChem BioAssay by several laboratories.
# A selection follows.
# PostGolgi yeast: growth inhibition of a yeast mutant, post-Golgi transport screen. post-Golgi transport phenotypic cell assay. inhibition, % at 10 µM. hit rate 0.9% among 98,000. AID 739;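 note: yeast cells grown in 1536-well plates; yeast grown about 18 h at 30C before absorbance read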
# CYP2C9 inh: inhibitors of human CYP2C9; P11712; inhibition, % at 5 µM; CYP2C9 Supersomes, luciferin-H conversion, luminescence; hit rate 20% among 96,000; AID 777;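 active = blocking of liver enzyme CYP2C9 beyond about 50% at 5 µM, limit read from the data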
# PostGolgi ctrl: growth of the yeast control strain, post-Golgi counter-screen; efflux-deficient yeast background strain, growth absorbance A615, 16 h; hit rate 5% among 98,000; inhibition, % at 10 µM
# CYP2C19 act: increases human CYP2C19 enzyme activity; P33261; recombinant CYP2C19, luciferin-H EGE luminescence; active compounds read high; 0 = fully inhibited enzyme, 1 = untreated enzyme; activation factor at 5 µM; 96,000 tested, under 10 active;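 active = activation factor of at least 2 at 5 µM in the primary screen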
# Target sequence (P33261 whole entry, looked up): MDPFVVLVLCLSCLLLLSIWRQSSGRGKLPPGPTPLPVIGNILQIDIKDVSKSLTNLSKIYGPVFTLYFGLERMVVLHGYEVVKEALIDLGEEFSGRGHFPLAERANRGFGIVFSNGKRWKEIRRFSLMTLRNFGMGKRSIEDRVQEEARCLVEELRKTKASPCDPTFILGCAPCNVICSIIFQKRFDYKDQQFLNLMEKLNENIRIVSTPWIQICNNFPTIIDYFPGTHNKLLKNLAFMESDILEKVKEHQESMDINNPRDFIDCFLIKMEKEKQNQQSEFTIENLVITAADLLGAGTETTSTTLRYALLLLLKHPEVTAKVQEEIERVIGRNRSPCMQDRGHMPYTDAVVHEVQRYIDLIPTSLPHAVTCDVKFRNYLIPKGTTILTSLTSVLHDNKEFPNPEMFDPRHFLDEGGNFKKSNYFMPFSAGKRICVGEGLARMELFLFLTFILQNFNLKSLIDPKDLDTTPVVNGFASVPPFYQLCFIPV
# CYP2C19 inhib: blocks human cytochrome P450 2C19; AID 778; hit rate 21% among 96,000; CYP2C19 Supersomes, luciferin-H EGE luminescence, 30 min; P33261; inhibition, % at 5 µM;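 active = CYP2C19 inhibition above a set limit at 5 µM in the primary screen, cut at about 50% in these data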
# CYP2C9 activ: increases human cytochrome P450 2C9 activity | P11712 | recombinant CYP2C9, luciferin-H conversion, luminescence; active compounds read high; factor 1 = untreated enzyme, 0 = blocked | activation factor at 5 µM | hit rate 1.4% among 96,000 | AID 1024;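 active = activation factor of 2 or more for CYP2C9 at a 5 µM dose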
# A number is an active result; i = inactive; nt = no result given. Cut-off read from the data, not from the text of the source, unless noted: active = inhibition above about 30%; inactive = the rest.
SMILES,PostGolgi yeast,CYP2C9 inh,PostGolgi ctrl,CYP2C19 act,CYP2C19 inhib,CYP2C9 activ
COC(=O)Nc1ccc(S(=O)(=O)N2CCC(Cc3ccccc3)CC2)cc1,i,i,35.0,i,i,i
Cc1ccc(C)c(NC(=S)N(CCc2nc3cc(C)c(C)cc3[nH]2)Cc2cccnc2)c1,i,74,i,i,i,i
CCc1nnc(NC(=O)CSc2nnc(COc3ccccc3)n2Cc2ccccc2)s1,i,nt,i,nt,nt,nt
CCOC(=O)C1=C(C)N(C)C(C)=C(C(=O)OCC)C1c1ccc(C(=O)OC)cc1,i,98.7,i,i,99.0,i
CCN(CC)CCCn1c(C)cc2c(c1=O)C(c1ccc(OC)c(OC)c1OC)C(C#N)=C(N)O2 (stereo not given),i,nt,i,nt,nt,nt
CNC(=O)COC(=O)c1cccnc1SC,i,i,i,i,i,i
O=S(=O)(c1ccc2c(c1)OCCO2)N1CCN(Cc2ccc3c(c2)OCO3)CC1,i,89,31,i,94,i
CCOc1ccc(C2C(C(=O)Nc3ccc(F)cc3)=C(C)Nc3nc(CCCO)nn32)cc1 (stereo not given),i,62,i,i,i,i
O=C(CSc1nc2ccccc2s1)Nn1cnnc1,i,96,i,i,76,i
CC(C)CNC(=O)CN(C1CCCCC1)S(=O)(=O)c1ccccc1,i,92,i,i,58,i
CN(C)CCN1C(=O)C(=O)/C(=C(/O)c2ccc(F)cc2)C1c1ccccc1 (stereo not given),i,i,i,i,i,i
COc1ccccc1C(=O)OCC(=O)Nc1ccc(OC(F)F)cc1,i,i,i,i,53,i
COC(=O)c1cccc(NC(=O)c2cccs2)c1C,i,i,i,i,52.3,i
C=CCOc1cccc(C2C(C(=O)c3ccco3)=C(O)C(=O)N2Cc2ccncc2)c1 (stereo not given),i,84,i,i,i,i
CC(=O)Nc1ccc(N(C)S(C)(=O)=O)cc1,i,i,i,i,i,i
CC1CC(C)CN(Cc2nc3c(c(=O)n(C)c(=O)n3C)n2CCN2CCOCC2)C1 (stereo not given),i,i,i,i,i,i
COc1ccccc1NC(=O)CNC(=O)c1ccccc1C,i,i,i,i,i,i
COc1ccc(NC(=O)CSc2nnc(Cc3cccn3C)n2-c2ccc(C)cc2)cc1OC,i,i,i,i,i,i
O=S(=O)(Nc1nc2ccccc2nc1NCCN1CCOCC1)c1cccc(Cl)c1,i,98,i,i,i,i
Cc1cc(C)n2nc(SCC(=O)N(C)c3ccccc3)nc2n1,i,i,i,i,i,i
COC(=O)c1cc(=O)n2c(-c3ccc(OC)cc3)csc2n1,i,i,i,i,i,i
CCCc1nnc(SCC(=O)O)n1/N=C/c1ccc2c(c1)OCO2,i,i,i,i,i,i
O=C(CSc1nc(-c2ccccc2)cc(=O)[nH]1)N1CCOCC1,i,i,i,i,i,i
CCC(=O)Nc1ccc(NC(=O)c2ccc3c(c2)OCO3)cc1,i,i,i,i,i,i
Cc1ccc(-c2nc3ccccc3c(=O)n2CCCN2CCOCC2)cc1,i,i,i,i,i,i
SMILES,PostGolgi yeast,CYP2C9 inh,PostGolgi ctrl,CYP2C19 act,CYP2C19 inhib,CYP2C9 activ
Cc1ccnc(NS(=O)(=O)c2ccc(N)cc2)n1,i,i,i,i,i,i
CC(=O)Nc1ccc(S(=O)(=O)NC2=C(N3CCN(c4ccc(F)cc4)CC3)C(=O)c3ccccc3C2=O)cc1,i,60.8,i,i,i,i
CCCCS(=O)(=O)C(=C1Nc2ccccc2N1)S(=O)(=O)CCCC,i,i,30,i,i,i
Cc1ccc(NC(=O)c2cc(-c3ccco3)on2)cc1C,i,i,i,i,i,i
O=C(C1CCCN(S(=O)(=O)Cc2ccccc2)C1)N1CCCCC1 (stereo not given),i,i,i,i,i,i
CCC(=NC(C)c1ccccc1)c1c(O)n(C)c(=O)n(C)c1=O (stereo not given),i,56,i,i,68,i
COc1ccc(NC(=O)CSc2ncnc3c2cnn3Cc2ccccc2)cc1OC,i,i,i,i,i,i
CC1(C)CC2CC(C)(CN2C(=O)C23CCC(C)(C(=O)O2)C3(C)C)C1 (stereo not given),i,i,i,i,i,i
CCN(c1ccc(C)c(C)c1)S(=O)(=O)c1c(C)[nH]c(=O)[nH]c1=O,i,i,i,i,i,i
COc1ccc(N2CSC3=C(C#N)C(c4cc(OC)ccc4OC)CC(=O)N3C2)c(OC)c1 (stereo not given),i,53,i,i,i,i
CCOC(=O)N1CCN(C(=O)Cn2ncn3nc(-c4cccs4)cc3c2=O)CC1,i,i,i,i,i,i
COc1cc(C(=O)Nc2cc(Cl)ccc2C)c(-n2cnnn2)cc1OC,i,i,i,i,i,i
CCOC(=O)C(C(=O)OCC)C(CC(=O)C1CC1)c1ccccc1 (stereo not given),i,i,i,i,i,i
CCOC(=O)NC(CC(=O)O)c1ccc(OC)c(OC)c1 (stereo not given),i,i,i,i,i,i
O=C(CCNS(=O)(=O)c1ccc(Br)s1)N1CCN(c2ccccc2)CC1,i,i,i,i,i,i
O=C(COc1ncnc2ccccc12)NCCCN1CCCC1=O,i,i,i,i,i,i
COc1ccc(CSc2nnnn2Cc2ccccc2)cc1OC,i,75,i,i,89,i
COc1ccc(CCNC2CC(=O)N(CCc3ccccc3)C2=O)cc1 (stereo not given),i,i,i,i,70.4,i
N#Cc1nc(Cc2cccc3ccccc23)oc1NCCN1CCCCC1,i,i,i,i,i,i
CCOc1ccccc1N1CCN(c2nc3ccccc3nc2C(C#N)C(=O)OC)CC1 (stereo not given),i,i,i,i,i,i
COc1ccc(CN=C2Nc3ccccc3CS2)cc1,i,i,i,i,i,i
COc1ccc(-c2n[nH]c(C)c2-c2cnn(-c3ccccc3)c2)c(O)c1C,i,52,50,i,i,i
CCOc1ccc(C(=O)C2CCN(CC(=O)Nc3ccccc3N3CCOCC3)CC2)cc1,i,96,i,i,99,i
Cc1ccc(C(=O)C(OC(=O)CN2C(=O)c3ccccc3C2=O)c2ccccc2)cc1C (stereo not given),i,i,i,i,i,2
O=C(O)CCC(=O)Nc1ccc(Cc2ccc(NC(=O)CCC(=O)O)c(O)c2)cc1O,i,i,i,i,i,i
Cc1ccc(NC(=O)CN(C)S(=O)(=O)c2cccc3nsnc23)cc1,i,77,i,i,i,i
Cc1cc(C)c(OCC(=O)Nc2cccc(O)c2)cc1C,i,i,i,i,75,i
O=C(c1cc2c(=O)oc3ccccc3c2s1)N1CCOCC1,i,i,i,i,i,i
